In ChEMBL document CHEMBL1961873, “Compounds: GSK PKIS; Assays: Nanosyn kinase panel” (2012):
Several values for one entry are separate records, joined by “and”; a condition that tells them apart may be missing. Equal values may be shown once.

Key:
[1] = biological target: Glycogen synthase kinase-3 beta (Homo sapiens) (UniProt P49841); conditions: at 1 µM;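 note: reported values are mean percent inhibition of GSK3B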
[2] = biological target: Homeodomain-interacting protein kinase 1 (Homo sapiens) (UniProt Q86Z02); conditions: at 0.1 µM
Chain of Homeodomain-interacting protein kinase 1 (Homo sapiens) (Q86Z02 whole entry, looked up): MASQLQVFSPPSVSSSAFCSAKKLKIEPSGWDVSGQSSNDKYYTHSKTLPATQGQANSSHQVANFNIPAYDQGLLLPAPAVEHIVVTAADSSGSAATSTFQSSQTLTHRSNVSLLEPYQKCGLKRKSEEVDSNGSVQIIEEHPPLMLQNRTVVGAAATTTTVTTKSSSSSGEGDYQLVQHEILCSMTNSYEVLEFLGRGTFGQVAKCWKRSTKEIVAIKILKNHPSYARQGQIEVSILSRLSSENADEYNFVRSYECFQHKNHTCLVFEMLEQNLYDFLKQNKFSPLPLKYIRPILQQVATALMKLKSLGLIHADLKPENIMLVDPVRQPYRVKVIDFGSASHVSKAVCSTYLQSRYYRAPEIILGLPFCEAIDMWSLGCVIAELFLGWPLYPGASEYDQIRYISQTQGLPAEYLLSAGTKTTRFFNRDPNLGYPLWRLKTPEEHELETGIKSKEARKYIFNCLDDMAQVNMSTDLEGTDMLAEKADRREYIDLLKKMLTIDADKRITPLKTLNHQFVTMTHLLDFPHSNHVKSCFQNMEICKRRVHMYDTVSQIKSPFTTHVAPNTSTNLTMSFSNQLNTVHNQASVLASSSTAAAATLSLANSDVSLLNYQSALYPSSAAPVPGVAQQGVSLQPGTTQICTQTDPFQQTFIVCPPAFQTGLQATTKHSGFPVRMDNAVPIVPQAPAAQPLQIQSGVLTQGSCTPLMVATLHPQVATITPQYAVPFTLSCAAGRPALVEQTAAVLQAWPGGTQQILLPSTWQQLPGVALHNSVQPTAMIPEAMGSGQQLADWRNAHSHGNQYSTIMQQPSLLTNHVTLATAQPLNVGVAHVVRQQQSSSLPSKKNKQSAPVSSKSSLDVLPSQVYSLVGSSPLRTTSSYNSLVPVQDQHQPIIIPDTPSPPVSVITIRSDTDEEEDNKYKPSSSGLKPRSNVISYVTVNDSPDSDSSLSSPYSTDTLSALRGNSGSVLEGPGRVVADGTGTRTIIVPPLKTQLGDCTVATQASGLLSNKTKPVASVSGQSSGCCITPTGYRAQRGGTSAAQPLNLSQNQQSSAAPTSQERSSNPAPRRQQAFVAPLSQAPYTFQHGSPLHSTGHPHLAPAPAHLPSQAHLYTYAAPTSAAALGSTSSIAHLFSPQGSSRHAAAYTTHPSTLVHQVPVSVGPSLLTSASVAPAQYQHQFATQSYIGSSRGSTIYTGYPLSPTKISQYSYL

[3] = biological target: Homeodomain-interacting protein kinase 1 (Homo sapiens) (UniProt Q86Z02); conditions: at 1 µM
[4] = biological target: T1, Homeodomain-interacting protein kinase 4 (Homo sapiens) (UniProt Q8NE63); conditions: at 0.1 µM
T1 sequence (whole entry): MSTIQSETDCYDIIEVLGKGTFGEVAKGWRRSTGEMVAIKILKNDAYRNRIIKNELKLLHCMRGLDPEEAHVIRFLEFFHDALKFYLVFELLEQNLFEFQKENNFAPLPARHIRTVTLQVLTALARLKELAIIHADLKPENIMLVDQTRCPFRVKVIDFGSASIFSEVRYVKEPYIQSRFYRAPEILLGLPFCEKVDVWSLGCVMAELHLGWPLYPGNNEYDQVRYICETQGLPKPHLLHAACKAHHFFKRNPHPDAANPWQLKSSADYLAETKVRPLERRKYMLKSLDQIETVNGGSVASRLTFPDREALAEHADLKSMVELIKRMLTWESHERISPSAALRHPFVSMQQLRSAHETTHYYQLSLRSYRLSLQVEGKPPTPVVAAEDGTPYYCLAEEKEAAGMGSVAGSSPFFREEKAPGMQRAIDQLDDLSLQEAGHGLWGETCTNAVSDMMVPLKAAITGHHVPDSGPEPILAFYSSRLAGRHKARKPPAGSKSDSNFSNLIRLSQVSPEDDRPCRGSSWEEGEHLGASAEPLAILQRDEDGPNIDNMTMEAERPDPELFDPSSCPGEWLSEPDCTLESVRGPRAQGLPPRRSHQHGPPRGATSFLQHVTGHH

[5] = biological target: T1, Homeodomain-interacting protein kinase 4 (Homo sapiens); conditions: at 1 µM
[6] = biological target: Mitogen-activated protein kinase 9 (Homo sapiens) (UniProt P45984); conditions: at 0.1 µM
Chain of Mitogen-activated protein kinase 9 (Homo sapiens) (P45984 whole entry, looked up): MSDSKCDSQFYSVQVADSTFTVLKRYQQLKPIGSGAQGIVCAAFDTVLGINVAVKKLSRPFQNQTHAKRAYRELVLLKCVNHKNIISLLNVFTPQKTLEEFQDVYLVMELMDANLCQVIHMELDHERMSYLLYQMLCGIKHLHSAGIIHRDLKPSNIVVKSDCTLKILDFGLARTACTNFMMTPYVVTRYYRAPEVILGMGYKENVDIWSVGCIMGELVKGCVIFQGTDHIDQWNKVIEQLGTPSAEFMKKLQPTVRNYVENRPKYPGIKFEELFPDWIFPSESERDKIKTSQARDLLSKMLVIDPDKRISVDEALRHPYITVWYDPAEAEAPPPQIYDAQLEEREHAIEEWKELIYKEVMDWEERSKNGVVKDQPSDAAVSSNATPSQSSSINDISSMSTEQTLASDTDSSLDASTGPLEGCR

[7] = biological target: Mitogen-activated protein kinase 9 (Homo sapiens) (UniProt P45984); conditions: at 1 µM
[8] = biological target: Mitogen-activated protein kinase 1 (Homo sapiens) (UniProt P28482); conditions: at 0.1 µM
Chain of Mitogen-activated protein kinase 1 (Homo sapiens) (P28482 whole entry): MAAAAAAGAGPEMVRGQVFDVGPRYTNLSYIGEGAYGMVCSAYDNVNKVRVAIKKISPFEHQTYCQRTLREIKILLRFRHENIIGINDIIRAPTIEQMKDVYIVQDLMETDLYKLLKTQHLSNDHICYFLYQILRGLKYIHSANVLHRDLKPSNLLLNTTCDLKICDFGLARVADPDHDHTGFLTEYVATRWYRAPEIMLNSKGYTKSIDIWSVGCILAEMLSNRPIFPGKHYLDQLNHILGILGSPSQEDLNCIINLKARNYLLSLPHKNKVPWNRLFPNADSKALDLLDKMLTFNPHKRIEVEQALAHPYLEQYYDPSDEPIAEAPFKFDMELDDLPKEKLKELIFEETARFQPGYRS

[9] = biological target: Mitogen-activated protein kinase 1 (Homo sapiens) (UniProt P28482); conditions: at 1 µM
[10] = biological target: Mitogen-activated protein kinase 3 (Homo sapiens) (UniProt P27361); conditions: at 0.1 µM;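 note: each value is a mean inhibition figure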
Chain of Mitogen-activated protein kinase 3 (Homo sapiens) (P27361 whole entry): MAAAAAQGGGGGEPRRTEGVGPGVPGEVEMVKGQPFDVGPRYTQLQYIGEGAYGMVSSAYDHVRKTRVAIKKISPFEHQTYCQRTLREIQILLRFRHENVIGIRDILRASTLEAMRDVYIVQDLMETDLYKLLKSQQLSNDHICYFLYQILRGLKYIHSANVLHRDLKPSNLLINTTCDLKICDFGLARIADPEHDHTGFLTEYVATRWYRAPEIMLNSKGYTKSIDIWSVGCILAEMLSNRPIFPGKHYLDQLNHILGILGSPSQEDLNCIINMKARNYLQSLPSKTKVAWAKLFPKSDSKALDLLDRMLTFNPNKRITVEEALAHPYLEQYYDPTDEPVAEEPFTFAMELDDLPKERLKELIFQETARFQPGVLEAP

Chain of Glycogen synthase kinase-3 beta (Homo sapiens) (P49841 whole entry, looked up): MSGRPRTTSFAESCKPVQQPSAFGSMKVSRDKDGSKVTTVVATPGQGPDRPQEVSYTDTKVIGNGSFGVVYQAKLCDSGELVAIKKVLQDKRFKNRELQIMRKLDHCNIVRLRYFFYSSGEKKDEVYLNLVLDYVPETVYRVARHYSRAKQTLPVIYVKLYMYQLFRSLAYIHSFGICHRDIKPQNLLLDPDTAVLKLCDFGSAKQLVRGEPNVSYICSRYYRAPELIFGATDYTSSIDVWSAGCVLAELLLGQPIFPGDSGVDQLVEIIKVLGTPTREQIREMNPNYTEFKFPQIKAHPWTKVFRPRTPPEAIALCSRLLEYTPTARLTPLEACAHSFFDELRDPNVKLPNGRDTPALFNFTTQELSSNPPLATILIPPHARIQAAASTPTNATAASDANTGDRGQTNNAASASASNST

Row | Compound | inhibition [1] | inhibition [2] | inhibition [3] | inhibition [4] | inhibition [5] | inhibition [6] | inhibition [7] | inhibition [8] | inhibition [9] | inhibition [10]
1 | Nc1ncnc2occ(-c3ccc(NC(=O)Nc4cc(C(F)(F)F)ccc4F)cc3)c12 | 17% and 5.38% | 5.43% and -2.68% | 37.4% and 21.6% | 60.9% and 51.1% | 78.3% and 77.3% | 4.06% and -9.27% | 21.3% and 4.35% | 1.97% and -3.05% | 1.72% and -1.67% | 0.93% and 0.1%
2 | COc1cc2c(cc1Nc1nc(Nc3cccc(F)c3C(N)=O)c3cc[nH]c3n1)N(C(=O)CN1CCN(C(C)C)CC1)CC2 | 3.89% | 0.07% | 21.8% | 3.33% | 15.4% | 3.04% | 18.2% | 2.66% | 7.45% | 2.64%
3 | OCCCNc1nccc(-c2c(-c3ccc(F)cc3)nn3cc(C(F)(F)F)ccc23)n1 | 31.2% | -0.49% | 3.61% | 3.13% | 6.59% | 14.8% | 59.7% | 1.24% | 7.07% | 1.68%
4 | CCOc1ccc2c(-c3ccnc(Nc4cc(OC)cc(C(F)(F)F)c4)n3)cnn2n1 | 28% | 20.1% | 61.9% | 4.81% | 24.3% | 1.36% | 5.36% | 0.19% | 0.63% | 0.36%
5 | Nc1nccc(-c2c(-c3ccc(F)cc3)ncn2C2CCNCC2)n1 | 2.45% and 5.63% | -0.66% and 2.64% | 7.61% and 4.5% | 0.4% and 1.82% | 8.1% and 1.64% | – | – | -4.78% | 0.6% and 1.9% | -1.7% and 0.12%
6 | Fc1ccc(Nc2nccc(-c3c(-c4ccc(C(F)(F)F)cc4)nn4ncccc34)n2)cc1F | 3.82% | 0.15% | 4.43% | 0.47% | 3.47% | 1.98% | 3.63% | 3.91% | 4.05% | 1.81%
7 | CCS(=O)(=O)c1ccc(OC)c(Nc2ncc(-c3cccc(C(C)=O)c3)o2)c1 | 12.4% | 5.49% | 23% | 5.03% | 27.3% | -1.02% | 1.43% | 4.9% | 3.99% | 2.3%
8 | Fc1cccc(COc2ccc(Nc3ncncc3C#Cc3ccccc3)cc2Cl)c1 | 6.26% | 3.88% | 4.2% | 1.31% | 1.7% | 2.97% | 7.96% | 5.17% | 4.95% | 4.94%
9 | CS(=O)(=O)Nc1ccc(-c2cc(-c3ccccc3)cc(C(N)=O)c2N)cc1 | 3.26% | -3.53% | 2.26% | 0.57% | 2.28% | 0.94% | 1.19% | 4.56% | 2.91% | 2.82%
10 | CN(c1ccc(NC(=O)NCCN2CCOCC2)cc1)c1ccnc(Nc2ccc(CS(C)(=O)=O)cc2)n1 | 5.02% | 2.62% | 5.06% | 6.23% | 31.9% | 1.5% | 3.59% | 5.07% | 8.36% | 4.06%
11 | CN1CCC(C(=O)Nc2n[nH]c3nc(-c4ccc(O)cc4)c(Br)cc23)CC1 | – | 2.86% and -1.65% | 20.1% and 19.3% | 0.89% and 1.06% | 5.87% and 4.37% | 5.88% and 4.7% | 16.6% and 13.9% | 6.51% and 1.55% | 12.1% and 3.95% | 5.16% and 1.61%
12 | CCN1CCC(C(=O)Nc2n[nH]c3nnc(-c4cccc(F)c4F)cc23)CC1 | 88.7% | -1.08% | 2.33% | 0.85% | 4.09% | -0.81% | 1.88% | -0.1% | 0.83% | -2.77%
13 | O=C1Nc2ccccc2/C1=C1\CCc2cc(O)ccc21 | 7.64% | -1.14% | 7.57% | 0.76% | 10.8% | 5.71% | 9.88% | 5.77% | 6.56% | 5.82%
14 | Cc1nnc(-c2cccc(-c3ccc(C(=O)NCC4CC4)cc3)c2)o1 | 11.6% | 4.5% | 4.32% | 2.08% | -0.47% | 3.54% | 6.68% | 2.73% | 5.62% | 5.36%
15 | Cc1cc(O)cc(C)c1/C=C/c1cncc(C(N)=O)c1 | 1.95% | 0.55% | 3.38% | 0.22% | 1.54% | 1.69% | 2.53% | 1.25% | 2.53% | 0.31%
16 | CS(=O)(=O)CCNCc1ccoc1-c1ccc2ncnc(Nc3ccc(OCc4ccccc4)cc3)c2c1 | 4.28% | -3.84% | 0.14% | 0.57% | 2.87% | 1.1% | 1.84% | 0.72% | 2.14% | 0.52%

Row | Compound | inhibition [1] | inhibition [2] | inhibition [3] | inhibition [4] | inhibition [5] | inhibition [6] | inhibition [7] | inhibition [8] | inhibition [9] | inhibition [10]
17 | CNC(=O)c1sc(-n2cnc3cc(OC)c(OC)cc32)cc1OCc1ccccc1C(F)(F)F | 3.56% | -0.45% | -1.76% | 1.98% | 7.08% | 2.65% | 4.22% | 5.45% | 6.09% | 3.11%
18 | NS(=O)(=O)c1cccc(N/C=C2\C(=O)Nc3ccccc32)c1 | 19.7% | -0.03% | 2.88% | 0.43% | 4.51% | 7.2% | 10.9% | 2.99% | 4.54% | 1.72%
19 | c1cnn2ncc(-c3ccnc(NCCCN4CCOCC4)n3)c2c1 | 13% | -1.15% | 6.02% | -0.89% | 3.35% | 3.34% | 5.01% | 2.95% | 4.35% | 2.48%
20 | O=C(Nc1n[nH]c2nnc(-c3cccnc3)cc12)C1CC1 | 81.5% | 33.6% | 74% | 0.58% | 8.84% | 0.33% | 1.3% | 0.58% | 2.75% | 0.53%
21 | c1ccc(-c2n[nH]cc2-c2ccnc(-c3ccc(OCCn4ccnc4)cc3)c2)nc1 | 4.83% | -0.98% | -1.32% | -0.24% | 2.03% | 2.7% | 8.69% | 1.6% | 1.52% | 0.3%
22 | O=C(O[C@H]1CN[C@H](C#Cc2cc3ncnc(Nc4ccc5c(cnn5Cc5ccccc5)c4)c3s2)C1)N1CCOCC1 | 3.77% | -3.77% | -1.24% | -1.27% | -0.32% | 0.01% | 0.13% | 0.84% | -0.13% | -0.77%
23 | N#Cc1cccc(Nc2ncc(-c3ccccc3)o2)c1 | 16.9% | 3.5% | 20.2% | 6.92% | 36.4% | 1.32% | 2.85% | 1.39% | 3.01% | 2.87%
24 | CCS(=O)(=O)c1ccc(OC)c(Nc2ncc(-c3cccc(F)c3)o2)c1 | 4.08% | 1.26% | 23.8% | 4.37% | 30% | 7.66% | 7.11% | 6.33% | 7.09% | 4.68%
25 | CN1CCN(Cc2ccc(-c3cc4ncnc(Nc5ccc(OCc6cccc(F)c6)c(Cl)c5)c4s3)o2)CC1 | 4.12% and 11.3% | -3.31% and 2.8% | 0.3% and 2.78% | -0.43% and 2.01% | 0.76% and 4.59% | 0.58% and 7.12% | 2.65% and 8.42% | 9.37% and 6.21% | 4.78% and 9.62% | 2.39% and 7.04%
26 | COc1ccccc1-c1cc(/C=C2\C(=O)Nc3ncc(Br)cc32)cc(Br)c1O | 8.88% | 0.74% | 7.53% | 0.6% | 10.9% | 3.44% | 8.54% | 3.26% | 4.68% | 4.03%
27 | COc1ccc2ncn(-c3cc(O[C@H](C)c4ccccc4C(F)(F)F)c(C(N)=O)s3)c2c1 | 4.75% | -2.12% | 2.1% | -0.89% | 3.28% | 0.32% | -1.29% | -1.88% | -0.49% | -0.86%
28 | COc1cccc(Nc2nccc(-c3cnn4ncccc34)n2)c1 | 79% | 88.9% | 92.6% | 56.4% | 87.3% | 9.47% | 46.2% | 2.75% | 26.5% | 1.68%
29 | COC(=O)Nc1nc2cc(Oc3ccc(NC(=O)Nc4ccccc4)cc3)ccc2[nH]1 | 8.21% | 0.47% | 2.14% | 3.11% | 2.22% | 3.28% | 3% | 4.54% | 2.22% | 4.71%
30 | COc1cc(N2CCN(C(C)C)CC2)ccc1Nc1nc(Nc2cccc(F)c2C(=O)O)c2cc[nH]c2n1 | 6.19% | 4.97% | 23.6% | 5.89% | 22.7% | 26.4% | 72.5% | 5.18% | 6.34% | 5.83%
31 | NC(=O)c1ccc2c(-c3ccnc(NCCCO)n3)c(-c3ccc(F)cc3)nn2c1 | 41.3% | 1.65% | 4.85% | 5.71% | 7.94% | 38% | 82.2% | 1.98% | 14.9% | 4.06%
